Measured values as given in PubChem BioAssay.
Inconclusive results are not listed. Active and inactive are the calls of the source.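 How the source made its calls, unless noted: active means viability at or below 10% of carrier control in both of two separate runs; inconclusive means viability at or below 10% in only one of the two runs; inactive means the rest.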

How the values were obtained:
[1] = Her2 expression decrease, cell viability multiplex – SKBR3 breast tumor cells, AlphaScreen, ATP viability, primary screen (AID 461;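 active means Her2 level under about 52% in both replicate screens, with viability over 70% of control, limit read from the data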;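 on Her2 level: lower value means less Her2 protein in the cells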;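 on viability: percent of carrier control wells set as 100% viability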); details: SKBR3 Her2 protein level, 18-24 h, measured here: SKBR3 viability, ATP luminescence, at 10 µM
[2] = target: Receptor tyrosine-protein kinase erbB-2 (Homo sapiens) (UniProt P04626); assay: as above; details: 18-24 h, at 10 µM, stronger effect = lower value
[3] = reduced viability of SK-BR-3 breast cancer cells – cell-based, 24 h, human, pilot screen (AID 572); details: SK-BR-3 viability, CellTiter-Glo luminescence, at 10 µM, stronger effect = lower value;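 further: compound exposure lasted between 18 and 24 h rather than exactly 24 h; 100% = carrier-treated control wells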
[4] = HUVEC growth inhibition – cell-based, human, primary screen (AID 575;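 active means viability at or below 30% in both replicate assays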;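 further: 100% = median of untreated cell wells with 0.1% DMSO on each plate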); details: HUVEC proliferation, CellTiter-Glo luminescence, 72 h; at 10 µM; stronger effect = lower value
[5] = H69AR cell proliferation blockers – human, duplicate replicates, primary screen (AID 580;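 active means viability at or under a set limit in both replicates, limit being median viability minus 3 SD, cut at about 48% in these data, passing the limit was not always enough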;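 further: 100% = mean luminescence of untreated wells and 0% = no signal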); details: H69AR lung tumor cells viability, ATP luminescence, 72 h; at 10 µM; stronger effect = lower value
[6] = MRP1 drug-resistance reversers in H69AR cells – cell-based, doxorubicin co-treatment, pilot screen (AID 601;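 active means viability loss from added drug above about 55%, and viability with drug at most 40%, in both replicates, limit read from the data, passing the limit was not always enough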); details: CellTiter-Glo, 72 h, at 10 µM; for differential viability (reversal): stronger effect = higher value
[7] = yeast transport mutant growth inhibition pilot in 384-well plates, post-Golgi transport modulator project (AID 636; in the data active means inhibition above about 31%); details: absorbance 615 nm, about 18 h, stronger effect = higher value
[8] = growth suppression of yeast trafficking mutant, preliminary HTS, modulators of trafficking downstream of Golgi apparatus project, 1536-format plate, OD 615 nm (AID 637; in the data active means inhibition above about 30%); details: yeast transport mutant growth, absorbance 615 nm, 18 h; stronger effect = higher value
[9] = S. cerevisiae growth inhibition in permissive medium (OD615), pilot counter-assay for S. cerevisiae lifespan shortening project, permissive growth control (AID 705;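 active means growth inhibition above 25% in both replicates, a cutoff set 3 SD above the mean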); details: OD615, 24 h, at 10 µM, stronger effect = higher value
[10] = S. cerevisiae growth inhibition in restrictive medium, OD615, pilot screen, restrictive growth control, yeast lifespan reduction project (AID 706;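 active means growth inhibition above a set limit, 3 SD over mean compound inhibition, in both replicates, cut at about 43% in these data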;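 further: modified DeaD lifespan yeast strain shifted to restrictive glucose medium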); details: OD615, 48 h, at 10 µM, stronger effect = higher value
[11] = doxorubicin toxicity protection in MRP-1 cells – H69AR cells, CellTiter-Glo, duplicate, MRP-1 activator project, pilot screen (AID 807;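 active means viability increase at or above a cutoff of the median across tested compounds plus 3 SD, cut at about 8.5% in these data, passing the limit was not always enough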;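 further: compound pretreatment 18-22 h then 72 h combined with doxorubicin; 0% = doxorubicin alone and 100% = vehicle without doxorubicin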); details: H69AR viability with doxorubicin, CellTiter-Glo luminescence; at 10 µM; stronger effect = higher value
[12] = viability of HCT116 without oncogenic beta-catenin – human colon tumor cells, pilot screen (AID 823;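 active means cell viability at or below a set limit in both duplicate runs, the limit being the all-compound median minus 4 SD, cut at about 23% in these data, passing the limit was not always enough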;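 further: 0% = wells killed by 20 µM Hyamine and 100% = untreated DMSO cell wells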); details: HCT116 beta-catenin knockout viability, CellTiter-Glo, 60 h; at 10 µM; stronger effect = lower value
[13] = viability of PTEN-null HCT116 cells – cell-based, HCT116 clonal line, CellTiter-Glo, pilot screen (AID 824;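 active means viability at or below 27.92% in each of two runs, the all-compound median minus 4 SD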;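 further: 0% = 20 µM Hyamine control and 100% = vehicle cell control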); details: HCT116 PTEN-deleted viability, 60 h, at 10 µM, stronger effect = lower value
[14] = RAM pathway blockade in budding yeast – dse1pr::URA3 reporter, 5-FOA selection, pilot screen (AID 869;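 active means inhibition over a set limit, the all-compound mean plus 3 SD, in both replicate runs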;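 further: 0% = DMSO wells with no growth and 100% = 10 µM 1-NA-PP1 with full growth; RAM network block rescues cells from 5-FOA so hits raise OD615 growth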); details: S. cerevisiae dse1pr::URA3 5-FOA growth, OD615, 2 d; at 10 µM; stronger effect = higher value; strain carries analog-sensitive mutant Cbk1 kinase
[15] = RAM signaling pathway blockade in yeast – S. cerevisiae, Pdr1DBD-CYC8 efflux-inhibited sensitized strain, primary screen (AID 1298;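 active means RAM network inhibition above 8.4% in each of two replicates, 3 SD over the compound average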;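 further: 0% = DMSO untreated cells without growth and 100% = 10 µM 1-NA-PP1 full growth; higher means more yeast growth rescued from 5-FOA killing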); details: S. cerevisiae cbk1-as DSE1-URA3 strain, 5-FOA growth OD615, 2 d; at 50 µM; stronger effect = higher value
[16] = H69AR cells + 2 uM doxorubicin, measured here: viability with 2 uM doxorubicin, stronger effect = lower value
[17] = H69AR cells, compound alone cytotoxicity

Chain of Receptor tyrosine-protein kinase erbB-2 (Homo sapiens) (P04626 whole entry, looked up): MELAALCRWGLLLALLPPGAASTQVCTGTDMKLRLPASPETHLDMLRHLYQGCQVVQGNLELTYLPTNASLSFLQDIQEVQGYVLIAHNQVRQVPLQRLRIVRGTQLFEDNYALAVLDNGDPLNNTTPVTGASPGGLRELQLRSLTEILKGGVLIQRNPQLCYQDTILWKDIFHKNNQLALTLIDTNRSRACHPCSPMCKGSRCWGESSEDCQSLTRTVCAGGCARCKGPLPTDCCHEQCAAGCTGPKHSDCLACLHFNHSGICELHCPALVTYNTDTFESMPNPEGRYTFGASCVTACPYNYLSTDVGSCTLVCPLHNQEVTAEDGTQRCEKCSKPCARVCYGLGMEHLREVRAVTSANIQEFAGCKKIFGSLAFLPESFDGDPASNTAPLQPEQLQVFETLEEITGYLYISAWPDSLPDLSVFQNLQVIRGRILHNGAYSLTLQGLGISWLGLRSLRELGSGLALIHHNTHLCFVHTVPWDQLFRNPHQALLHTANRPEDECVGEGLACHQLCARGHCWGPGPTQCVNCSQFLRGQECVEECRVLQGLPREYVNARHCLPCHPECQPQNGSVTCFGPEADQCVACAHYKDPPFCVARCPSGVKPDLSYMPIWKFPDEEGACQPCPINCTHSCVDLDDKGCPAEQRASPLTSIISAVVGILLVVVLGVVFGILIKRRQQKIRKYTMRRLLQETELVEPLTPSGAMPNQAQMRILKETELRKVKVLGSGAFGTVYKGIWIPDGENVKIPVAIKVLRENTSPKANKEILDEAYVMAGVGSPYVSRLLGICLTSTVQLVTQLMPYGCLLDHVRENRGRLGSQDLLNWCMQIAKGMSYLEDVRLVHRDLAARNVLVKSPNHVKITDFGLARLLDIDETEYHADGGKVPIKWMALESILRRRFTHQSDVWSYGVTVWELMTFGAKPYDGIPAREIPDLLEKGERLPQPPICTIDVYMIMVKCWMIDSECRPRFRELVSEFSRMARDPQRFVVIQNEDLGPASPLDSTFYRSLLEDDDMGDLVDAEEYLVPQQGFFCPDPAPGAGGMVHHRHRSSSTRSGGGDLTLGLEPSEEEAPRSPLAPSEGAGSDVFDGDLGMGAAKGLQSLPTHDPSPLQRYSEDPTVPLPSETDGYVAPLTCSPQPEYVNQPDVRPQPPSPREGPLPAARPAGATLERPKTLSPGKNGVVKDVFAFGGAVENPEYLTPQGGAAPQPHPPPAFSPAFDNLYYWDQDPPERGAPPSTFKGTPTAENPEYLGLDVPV

CN(C)c1cc(NC(=O)CN2CCOCC2)c2ccccc2n1
110%: viability [1]
inactive: Her2 level [2] 100% | viability [3] 110% | viability [4] 90.2% | viability [5] 85.8% | differential viability (reversal) ([6]; H69AR cells + 2 uM doxorubicin) 0.73% | inhibition [7] -5.47% | inhibition [8] 7.17% | growth inhibition [9] -12.2% | growth inhibition [10] -11% | viability increase [11] -1.8% | viability [12] 100% | viability [13] 99.4% | inhibition [14] -0.365% | RAM network inhibition [15] 0.06%
85%: viability [6, 16]
85.8%: viability [6, 17]

CCOCCCNC(=O)c1ccc2c(c1)N(Cc1ccccc1)C(=O)CS2=O (stereo not drawn)
106%: viability [6, 17]
104%: viability [1]
96.1%: viability [6, 16]
inactive: Her2 level [2] 103% | viability [3] 104% | viability [4] 103% | viability [5] 106% | differential viability (reversal) ([6]; H69AR cells + 2 uM doxorubicin) 10.2% | inhibition [7] 0.13% | inhibition [8] -10.7% | growth inhibition [9] -5.99% | growth inhibition [10] 6.05% | viability increase [11] -0.16% | viability [12] 102% | viability [13] 93.1% | inhibition [14] 1.42% | RAM network inhibition [15] -0.72%

COc1ccc(N2CCN(CCNC(=O)CCS(=O)(=O)c3cccc4nsnc34)CC2)cc1
103%: viability [6, 17]
91.6%: viability [6, 16]
90%: viability [1]
inactive: Her2 level [2] 97% | viability [3] 90% | viability [4] 99.9% | viability [5] 103% | differential viability (reversal) ([6]; H69AR cells + 2 uM doxorubicin) 11.1% | inhibition [7] -6.58% | inhibition [8] -0.16% | growth inhibition [9] 0.45% | growth inhibition [10] 4.11% | viability increase [11] -1.51% | viability [12] 98.5% | viability [13] 95.2% | inhibition [14] 0.835% | RAM network inhibition [15] 5.62%

COc1cc(C(=O)Nc2cccc(-c3nncn3C)c2)cc(OC)c1OC
81.2%: viability [6, 16]
102%: viability [1]
89%: viability [6, 17]
inactive: Her2 level [2] 110% | viability [3] 102% | viability [4] 101% | viability [5] 89% | differential viability (reversal) ([6]; H69AR cells + 2 uM doxorubicin) 7.79% | inhibition [7] -2.31% | inhibition [8] -5.5% | growth inhibition [9] 2.38% | growth inhibition [10] 4.63% | viability increase [11] -1.76% | viability [12] 91.4% | viability [13] 104% | inhibition [14] 0.045% | RAM network inhibition [15] 1.54%

Cc1c(C#N)c2ncnc(-c3ccccc3)c2n1-c1ccccc1
19.3%: viability [6, 16]
71.8%: viability [6, 17]
inactive: Her2 level [2] 101% | viability [3] 106% | viability [4] 85.5% | viability [5] 71.8% | differential viability (reversal) ([6]; H69AR cells + 2 uM doxorubicin) 52.5% | inhibition [7] -3.64% | inhibition [8] -4.92% | growth inhibition [9] -10.9% | growth inhibition [10] -15.3% | viability increase [11] -5.64% | viability [12] 91% | viability [13] 85.9% | inhibition [14] 0.395% | RAM network inhibition [15] 5.06%
106%: viability [1]

COC(=O)c1ccc(-n2nnnc2SCc2nn[nH]n2)cc1
77%: viability [1]
114%: viability [6, 17]
inactive: Her2 level [2] 135% | viability [3] 77% | viability [4] 107% | viability [5] 114% | differential viability (reversal) ([6]; H69AR cells + 2 uM doxorubicin) 21.8% | inhibition [7] 3.21% | inhibition [8] -5.5% | growth inhibition [9] -0.675% | growth inhibition [10] 25.4% | viability increase [11] 0.27% | viability [12] 106% | viability [13] 100% | inhibition [14] 0.965% | RAM network inhibition [15] -1.09%
91.7%: viability [6, 16]

c1ccc(CN2CCN(CCCNc3ccc4nnc(-c5ccccc5)n4n3)CC2)cc1
inactive: Her2 level [2] 78.5% | viability [3] 83% | viability [4] 50.2% | viability [5] 86.3% | inhibition [7] 0.13% | inhibition [8] -2.17% | growth inhibition [9] -8.05% | growth inhibition [10] 5.01% | viability increase [11] -7.78% | viability [12] 50% | viability [13] 55.5% | inhibition [14] 2.78% | RAM network inhibition [15] 3.65%
86.3%: viability [6, 17]
30.8%: viability [6, 16]
83%: viability [1]
active: differential viability (reversal) ([6]; H69AR cells + 2 uM doxorubicin) 55.5%

S=c1[nH]nc(-c2ccccc2)n1C1C=CCCC1 (stereo not drawn)
inactive: Her2 level [2] 104% | viability [3] 95.5% | viability [4] 97.4% | viability [5] 85% | differential viability (reversal) ([6]; H69AR cells + 2 uM doxorubicin) 0.65% | inhibition [7] 1.56% | inhibition [8] -6.33% | growth inhibition [9] 2.92% | growth inhibition [10] -1.09% | viability increase [11] -1.61% | viability [12] 102% | viability [13] 101% | inhibition [14] 1.67% | RAM network inhibition [15] 2.63%
85%: viability [6, 17]
84.4%: viability [6, 16]
95.5%: viability [1]

COc1ccc(C/C(N)=N/n2cnnc2)cc1Cl
94%: viability [1]
inactive: Her2 level [2] 100% | viability [3] 94% | viability [4] 103% | viability [5] 102% | differential viability (reversal) ([6]; H69AR cells + 2 uM doxorubicin) 2.52% | inhibition [7] -2.21% | inhibition [8] -0.83% | growth inhibition [9] -9.88% | growth inhibition [10] -12% | viability increase [11] -0.81% | viability [12] 95.7% | viability [13] 99.8% | inhibition [14] 1.04% | RAM network inhibition [15] 2.47%
99.4%: viability [6, 16]
102%: viability [6, 17]
